# This is part of a sample that, as a whole, favours compounds with a hit. Of some 83,000 tested, about 20% had one in any assay.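 Growth was measured after 48 h exposure to one concentration of compound in 96-well plates. Values under 10 count as active.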 Unmarked numbers belong to inactive results. Active and inactive are the calls of the source.
# Test system: NCI/ADR-RES ovarian
# Test: NCI-60 one-dose screen, 48 h (100 = growth as untreated, 0 = no growth, -100 = all killed)
# Conditions: 10 µM unless noted
row,SMILES,growth
1,CCCCCN1C=C/C(=C\C(=O)N(C)c2ccc(Oc3ccccc3)cc2)c2ccccc21,100%
2,COc1cc2nc(-c3ccc(Cl)cc3)cc(OCCCN3CCCC3)c2cc1OC,47.3%
3,CCCOC(=O)N[C@H]1CCc2c(Cl)c(OC)c(OC)c(OC)c2-c2ccc(SC)c(=O)cc21,13.6%
4,CCCCCCOc1ccc(/C=N/Nc2cc(C)nc3ccc(Cl)cc23)cc1,-27.8% (active)
5,Nc1c(C(=O)Nc2cccc3cnccc23)sc2nc3c(cc12)CN(Cc1ccccc1)CC3,112%
6,CCCCOc1ccc(/C(C)=N/Nc2cc(C)nc3ccc(Br)cc23)cc1,99.2%
7,Cc1cnc(C(=O)Nc2nc3ccc(S(=O)(=O)Nc4ccc(C(C)(C)C)cc4)cc3[nH]2)cn1,13.8%
8,CCN1CCN(CCNc2nccc(-c3c(-c4cccc(OC)c4)nc4occn34)n2)S1(=O)=O,109%
9,CCCCOc1ccc(/C=N/Nc2cc(C)nc3ccc(Br)cc23)cc1,83.8%
10,O=c1[nH]nc(-c2ccccc2)c2sc3ncc(-c4ccc(Br)cc4)n3c12,98.2%
11,O=C(Nc1ccc(NC(=O)c2cc(=O)[nH]c3ccccc23)cc1)Nc1cccc(Cl)c1,94.9%
12,Oc1ccc(C(c2ccc(O)cc2)c2ccc(Br)cn2)cc1,-38.7% (active)
13,CCOC(=O)[C@@H]1CCCN(S(=O)(=O)c2ccc(S(=O)(=O)N(CC)CC)c(F)c2)C1,47.2%
14,N#Cc1cccc(-c2ccc3c(c2)NC(=O)/C3=C\c2ccc[nH]2)c1,76.1%
15,O=[N+]([O-])c1cc(Br)c2cccc3c2c1CC3,114%
16,NS(=O)(=O)c1ccc(Cn2c(SCC(=O)N/N=C/c3ccccc3O)nc3ccccc3c2=O)cc1,98.3%

row,SMILES,growth
1,CCNC(=O)Oc1ccc(/C(=C(\C)c2ccccc2)c2ccc(OCCN(CC)CC)cc2)cc1,85%
2,COc1ccc(C(=O)/C=C/c2cc3ccccc3n3nnnc23)cc1,113%
3,O=C(N/N=C/c1ccc(Oc2ccccc2)cc1)c1cnn2c1NC(c1ccccc1)C2 (configuration not stated),68.7%
4,NC1=NN=C(N)C1=Cc1cc2ccccc2n2nnnc12,105%
5,CCSCC1CC(O)(c2ccccc2)CC(c2ccc(F)cc2)O1 (configuration not stated),24.6%
6,COc1ccc(/C=C(\C#N)n2nc3cccc(F)c3n2)cc1,104%
7,Nc1n[nH]c2cccc(C#Cc3cccc(C(=O)Nc4cccc(C(F)(F)F)c4)c3)c12,80.6%
8,O=C(Nc1ccccc1C(=O)N/N=C(\c1ccccc1)c1ccccn1)c1ccc(F)cc1,9.79% (active)
9,C=C1C(=O)O[C@H]2[C@H]1CC/C(C(=O)NCCCCCNC(=O)/C1=C/CC[C@@]3(C)O[C@H]3[C@H]3OC(=O)C(=C)[C@@H]3CC1)=C\CC[C@@]1(C)O[C@@H]21,103%
10,N#Cc1c(NCc2ccccc2I)sc2c1CCCCC2,89.7%
11,C=C1C(=O)O[C@H]2[C@H]1CC/C(COC(=O)NCC(C)c1ccc(CC(C)C)cc1)=C\CC[C@@]1(C)O[C@@H]21 (some centres not stated),28.6%
12,Cc1cc(C(=O)/C=C/c2ccc[nH]2)ccc1-n1ccc(C(F)(F)F)n1,89.3%
13,COc1cc(C2=C(c3cn(C)c4ccccc34)COC2=O)cc(OC)c1OC,13%
14,COc1cc(/C=C\C(=O)O)ccc1OCc1ccccc1,101%
15,COc1cc2c(=O)n(CCN)c3c4cc5c(cc4ccc3c2cc1OC)OCO5,-37.3% (active)
16,CN(C)CC(O)c1ccc(/C=C/c2ccc(Cl)cc2)cc1 (configuration not stated),5.74% (active)
